# Assay results reported in PubChem BioAssay (NCATS).
# Results filed as inconclusive are left out. A call without a number means that no potency is given here. Calls of active or inactive are those of the source. Calls follow the shape of the dose curve; as a rule, active = well fitted inhibition curve with a large enough effect; inconclusive = small, poorly fitted or top-dose-only effect; inactive = no such curve, though single readings can be large or run the other way. *1 amine or outer side, *2 acyl side, *3 side chain or, on linkers, in order; H or OH if unused. Where a SMILES comes first, the peptide text is derived from it. Bridges are numbered along the chain shown (N, C = ends). [ ]: non-standard residue; d: D form. The star is where a group is joined. pTerphenylCO(4''-OnC5H11) = CCCCCOc1ccc(-c2ccc(-c3ccc(C(=O)*)cc3)cc2)cc1; Orn(4R-OH,5R-OH) = O=C([C@H](C[C@@H](O)[C@@H](O)N[*:3])N[*:1])[*:2]; hTyr(3S-OH,4S-OH) = N[C@H](C(=O)O)[C@H](O)[C@@H](O)c1ccc(O)cc1; Pro(3S-OH,4S-Me) = C[C@H]1CN[C@H](C(=O)O)[C@H]1O; Hyp = O=C(O)[C@@H]1C[C@@H](O)CN1
# System: Zika virus NS2B-NS3 protease (unlinked complex)
# Test: Primary screen GU Rhodamine qHTS for Zika virus inhibitors: Unlinked NS2B-NS3 protease assay (AID 1347159); also: nearly all actives have a fitted effect of over 60% in size
# Conditions: Recombinant ZIKV NS2B-NS3 protease, Rhodamine110 substrate fluorescence; series mostly up to 107 µM
# In short: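 Noncovalent NS2B hydrophilic domain–NS3 protease domain complex (25 nM) preincubated 15 min at room temperature with compounds (up to 114 microM) in 10 mM Tris-HCl pH 8.0, 0.01% Tween 20; 1.5 microM Rhodamine110 substrate added, fluorescence change over 15 min fitted to Hill equation.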
# Potency is read from the fitted curve at half-maximal effect.
row,Compound,Potency
1,"CCCCCOc1ccc(-c2ccc(-c3ccc(C(=O)N[C@H]4C[C@@H](O)[C@@H](O)NC(=O)[C@@H]5[C@@H](O)[C@@H](C)CN5C(=O)[C@H]([C@@H](C)O)NC(=O)[C@H]([C@H](O)[C@@H](O)c5ccc(O)cc5)NC(=O)[C@@H]5C[C@@H](O)CN5C(=O)[C@H]([C@@H](C)O)NC4=O)cc3)cc2)cc1 ({pTerphenylCO(4''-OnC5H11)}-[Orn(4R-OH,5R-OH)]T[Hyp][hTyr(3S-OH,4S-OH)]T[Pro(3S-OH,4S-Me)]; lactam 1-C)",31.6 µM (active)
2,Cc1ccnc(NC(=O)C(C)c2cccc(C(=O)c3ccccc3)c2)c1 (stereo not given),inactive
3,COc1nc2ccc(Br)cc2cc1[C@@H](c1ccccc1)[C@@](O)(CCN(C)C)c1cccc2ccccc12,inactive
4,O=C(Nc1ccccc1)N1CCN(c2nc(-c3ccccc3)ns2)CC1,inactive
5,Fc1ccc2[nH]ccc2c1-c1nc(N2CCOCC2)c2sc(CN3CCN(CC4CC4)CC3)cc2n1,inactive
6,COc1ccc(NC(=O)c2ccc(C(=N)N(C)C)cc2)c(C(=O)Nc2ccc(Cl)cn2)c1,inactive
7,COC1CC(O[C@H]2CC[C@]3(C)C4CC[C@]5(C)C(C6=CC(=O)OC6)=CCC56OC46CC[C@@H]3C2)OC(C)C1O[C@@H]1O[C@H](CO[C@@H]2O[C@H](CO)[C@@H](O)[C@H](O)[C@H]2O)[C@@H](O)[C@H](O)[C@H]1O (stereo not given in full),inactive
8,CC(C)(C)OC(=O)c1ncn2c1C(C)(C)Nc1ccccc1-2,inactive
9,CCOC(=O)C1=Cc2ccc(C(F)(F)C(F)(F)F)cc2N=C(N)C1,inactive
10,CC[C@H](C)/C=C(C)/C=C/C1=CC2=C(Cl)C(=O)[C@](C)(O)[C@H](OC(C)=O)[C@H]2CO1,10 µM (active)
11,COc1cc(C(=O)NCC2(N(C)C)CCCC2)cc(OC)c1OCc1ccccc1,inactive
12,CNCCN1CCC(c2cc(CN(C)C(=O)c3cccc(Oc4ccccc4)c3)ccn2)CC1,inactive
13,Cc1[nH]c2ccccc2c1CCNCc1ccc(/C=C/C(=O)NO)cc1,inactive
14,O=C(NC1CCN(CCCCC2(C(=O)NCC(F)(F)F)c3ccccc3-c3ccccc32)CC1)c1ccccc1-c1ccc(C(F)(F)F)cc1,inactive
15,OC1C=C2C3CN(Cc4cc5c(cc43)OCO5)C2CC1O (stereo not given),inactive
16,CCN(CC)CCCCCCNc1cc(OC)cc2c(C)ccnc12,inactive
17,COc1cc(/C=C2\CCCN([C@@H](C)c3ccc(F)cc3)C2=O)ccc1-n1cnc(C)c1,inactive
18,O=C(Nc1cccnc1)c1cc(-c2ccnc(F)c2)ccc1OCc1ccccc1,inactive
19,CC(=O)OC/C(=C/C(=O)O)CC[C@@H]1C(C=O)=CC[C@@H]2C(C)(C)CCC[C@@]12C,10 µM (active)
20,O=C(Nc1ccc(Cl)cc1)C1CCCN(C(=O)c2cccc(-c3ccco3)c2)C1 (stereo not given),inactive

row,Compound,Potency
1,CC(=O)CC(=O)Nc1ccc(Cl)c(C(F)(F)F)c1,inactive
2,Cc1[nH]c(/C=C2\C(=O)Nc3ccc(F)cc32)c(C)c1C(=O)NCCN1CCCC1,inactive
3,Cc1cc2c(N3CCCC3)nc(N3CCCC3)nc2n1C,inactive
4,Cc1nc2ccc(CN(C)c3ccc(C(=O)NC(CCC(=O)O)C(=O)O)s3)cc2c(=O)[nH]1 (stereo not given),inactive
5,COc1ccccc1S(=O)(=O)Nc1ccc2c(c1)CN(C)C(=O)N2,inactive
6,CC(C)(C[C@@](O)(Cc1cc2ccncc2[nH]1)C(F)(F)F)c1cc(F)ccc1O,inactive
7,CCCCNc1ncc2c(-c3ccc(S(=O)(=O)N4CCOCC4)cc3)nn(C3CCC(O)CC3)c2n1 (stereo not given),inactive
8,Cn1cc(-c2cnn3c(N)c(Br)c(C4CCCNC4)nc23)cn1 (stereo not given),inactive
9,CN(C)C(=O)NC1(c2ccccc2)CCN(CCC[C@]2(c3ccc(Cl)c(Cl)c3)CCCN(C(=O)c3ccccc3)C2)CC1,inactive
10,COC(=O)C1=CO[C@@H](O[C@@H]2O[C@H](CO)[C@@H](O)[C@H](O)[C@H]2O)[C@H]2[C@@H]1C=C[C@]21C=C([C@H](C)OC(=O)/C=C/c2ccc(O)cc2)C(=O)O1,inactive
11,COC(=O)CC(O)CC(O)/C=C/c1c(C)ccc2c1C(OC(C)=O)CC(C)C2 (stereo not given),inactive
12,O=C(NC1(c2ccccc2)CC1)c1c(CN2CCC(N3CCCCC3)CC2)c(-c2cccc(C(F)(F)F)c2)nc2cc(Br)ccc12,inactive
13,C[C@@H]1CC[C@]2(C(=O)O)CC[C@]3(C)C(=CCC4[C@@]5(C)CC[C@H](O)[C@](C)(C(=O)O)C5CC[C@]43C)C2[C@]1(C)O (stereo not given in full),inactive
14,COC(=O)c1ccc2c(c1)nc(NC(=O)c1ccccc1)n2CCCc1ccccc1,inactive
15,C/C1=C/CCC2=CC(OC2=O)C(C)(C)/C=C/C1=O (stereo not given),inactive
16,CCn1c(=O)n([C@H]2CCCN(c3nccc(-c4cc5ccccc5o4)n3)C2)c2ccccc21,inactive
17,CCN1CCN(Cc2ccc(NC(=O)c3ccc(C)c(Oc4ncnc5[nH]c(C)cc45)c3)cc2C(F)(F)F)CC1,inactive
18,C=C1C(=O)OC2C3=C(C)C(=O)CC3C(C)CC(O)C12 (stereo not given),inactive
19,Cc1cc(F)c(C(=O)Nc2cccc(-c3nncn3C(C)C)n2)cc1-n1cnc(C2CC2)c1,inactive
20,CCCc1cc(C)[nH]c(=O)c1CNC(=O)c1cc(-c2ccnc(N3CCN(C)CC3)c2)cc2c1cnn2C(C)C,inactive
